Measured values published in PubChem BioAssay.
Active and inactive are the calls of the source.

Tests used:
[1] = binders of probe aFSTL3 on microarray, primary screen, stem cell growth factor project, biochemical, small-molecule microarray, fluorescence 635/667 (AID 1064); conditions: higher = more signal;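 note: measures binding of the biotinylated anti-FSTL3 antibody to printed compounds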
[2] = binders from COS7 lysate, DM2A8 probe, primary screen, torsin A project, cell lysate, small-molecule microarray, fluorescence 635/667 (AID 1065); conditions: higher = more signal, COS7 lysate expressing mutant human TOR1A
[3] = binders of probe aFGF2 on microarray, primary screen, stem cell growth factor project, biochemical, small-molecule microarray, fluorescence 635/667 (AID 1067); conditions: higher = more signal;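 note: measures binding of biotinylated aFGF2 protein to printed compounds on slides; z-score merges feature fluorescence and signal-to-noise across triplicate slides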
[4] = binders of probe aFGF10 on microarray, primary screen, stem cell growth factor project, biochemical, small-molecule microarray, fluorescence 635/667 (AID 1071); conditions: higher = more signal;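 note: score merges 667 nm spot intensity and signal to noise from triplicate slides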
[5] = molecular target: Neurogenic locus notch homolog protein 2 (Homo sapiens) (UniProt Q04721); assay: Notch2 binders on small-molecule microarrays, primary screen, biochemical, small-molecule microarray, 635 nm fluorescence, stem cell growth factors (AID 1073); conditions: Notch2 binding, higher = more signal
[6] = molecular target: Pro-neuregulin-1, membrane-bound isoform (Homo sapiens) (UniProt Q02297); assay: NRG1 binders on small-molecule microarrays, primary screen, psychiatric disease protein project, biochemical, small-molecule microarray, fluorescence 635/667 (AID 1075); conditions: NRG1 binding, 635 nm fluorescence, higher = more signal;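 note: score combines 667 nm spot fluorescence with signal to noise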
[7] = tested on: Neuregulin-1 EGF-like domain; assay: binders of neuregulin-1 EGF-like domain, primary screen, biochemical, small-molecule microarray, 635 nm fluorescence (AID 1081); conditions: small-molecule microarray binding, higher = more signal;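 note: binding of the protein to compounds printed on small-molecule microarray slides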
[8] = FRG1 promoter luciferase signal modulators, primary screen, FRG1 inhibition for FSHD, cell-based, C2C12 myotubes, firefly/Renilla luciferase, luminescence (AID 1084); conditions: higher = more signal, called active from +8 up or from −8 down
[9] = binders of probe aFST on microarray, primary screen, stem cell growth factor project, biochemical, small-molecule microarray, fluorescence 635/667 (AID 1086); conditions: higher = more signal;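 note: score merges 667 nm fluorescence with signal-to-noise of each printed compound spot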
[10] = binders of probe aHhip on microarray, primary screen, stem cell growth factor project, biochemical, small-molecule microarray, fluorescence 635/667 (AID 1087); conditions: higher = more signal;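 note: score merges spot fluorescence at 667nm with spot signal to noise ratio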

Pro-neuregulin-1, membrane-bound isoform (Homo sapiens), sequence (Q02297 whole entry, looked up, the tested form may be a part, canonical isoform): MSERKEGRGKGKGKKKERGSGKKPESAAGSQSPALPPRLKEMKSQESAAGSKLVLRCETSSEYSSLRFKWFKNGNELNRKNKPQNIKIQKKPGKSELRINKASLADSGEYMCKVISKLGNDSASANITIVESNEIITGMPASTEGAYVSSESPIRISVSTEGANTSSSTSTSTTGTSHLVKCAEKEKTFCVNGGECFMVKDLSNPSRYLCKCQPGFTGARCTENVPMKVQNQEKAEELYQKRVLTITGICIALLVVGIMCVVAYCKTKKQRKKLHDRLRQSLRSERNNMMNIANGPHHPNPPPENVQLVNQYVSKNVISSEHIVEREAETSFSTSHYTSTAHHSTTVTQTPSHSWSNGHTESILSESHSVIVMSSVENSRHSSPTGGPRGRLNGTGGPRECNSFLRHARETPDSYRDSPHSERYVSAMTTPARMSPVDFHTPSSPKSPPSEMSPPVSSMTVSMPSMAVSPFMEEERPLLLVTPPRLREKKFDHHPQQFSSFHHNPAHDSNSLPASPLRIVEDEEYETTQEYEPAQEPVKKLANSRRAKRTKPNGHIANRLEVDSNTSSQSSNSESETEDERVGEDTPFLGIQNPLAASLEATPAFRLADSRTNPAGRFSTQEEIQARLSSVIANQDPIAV
Neurogenic locus notch homolog protein 2 (Homo sapiens), sequence (Q04721 whole entry, looked up, canonical isoform): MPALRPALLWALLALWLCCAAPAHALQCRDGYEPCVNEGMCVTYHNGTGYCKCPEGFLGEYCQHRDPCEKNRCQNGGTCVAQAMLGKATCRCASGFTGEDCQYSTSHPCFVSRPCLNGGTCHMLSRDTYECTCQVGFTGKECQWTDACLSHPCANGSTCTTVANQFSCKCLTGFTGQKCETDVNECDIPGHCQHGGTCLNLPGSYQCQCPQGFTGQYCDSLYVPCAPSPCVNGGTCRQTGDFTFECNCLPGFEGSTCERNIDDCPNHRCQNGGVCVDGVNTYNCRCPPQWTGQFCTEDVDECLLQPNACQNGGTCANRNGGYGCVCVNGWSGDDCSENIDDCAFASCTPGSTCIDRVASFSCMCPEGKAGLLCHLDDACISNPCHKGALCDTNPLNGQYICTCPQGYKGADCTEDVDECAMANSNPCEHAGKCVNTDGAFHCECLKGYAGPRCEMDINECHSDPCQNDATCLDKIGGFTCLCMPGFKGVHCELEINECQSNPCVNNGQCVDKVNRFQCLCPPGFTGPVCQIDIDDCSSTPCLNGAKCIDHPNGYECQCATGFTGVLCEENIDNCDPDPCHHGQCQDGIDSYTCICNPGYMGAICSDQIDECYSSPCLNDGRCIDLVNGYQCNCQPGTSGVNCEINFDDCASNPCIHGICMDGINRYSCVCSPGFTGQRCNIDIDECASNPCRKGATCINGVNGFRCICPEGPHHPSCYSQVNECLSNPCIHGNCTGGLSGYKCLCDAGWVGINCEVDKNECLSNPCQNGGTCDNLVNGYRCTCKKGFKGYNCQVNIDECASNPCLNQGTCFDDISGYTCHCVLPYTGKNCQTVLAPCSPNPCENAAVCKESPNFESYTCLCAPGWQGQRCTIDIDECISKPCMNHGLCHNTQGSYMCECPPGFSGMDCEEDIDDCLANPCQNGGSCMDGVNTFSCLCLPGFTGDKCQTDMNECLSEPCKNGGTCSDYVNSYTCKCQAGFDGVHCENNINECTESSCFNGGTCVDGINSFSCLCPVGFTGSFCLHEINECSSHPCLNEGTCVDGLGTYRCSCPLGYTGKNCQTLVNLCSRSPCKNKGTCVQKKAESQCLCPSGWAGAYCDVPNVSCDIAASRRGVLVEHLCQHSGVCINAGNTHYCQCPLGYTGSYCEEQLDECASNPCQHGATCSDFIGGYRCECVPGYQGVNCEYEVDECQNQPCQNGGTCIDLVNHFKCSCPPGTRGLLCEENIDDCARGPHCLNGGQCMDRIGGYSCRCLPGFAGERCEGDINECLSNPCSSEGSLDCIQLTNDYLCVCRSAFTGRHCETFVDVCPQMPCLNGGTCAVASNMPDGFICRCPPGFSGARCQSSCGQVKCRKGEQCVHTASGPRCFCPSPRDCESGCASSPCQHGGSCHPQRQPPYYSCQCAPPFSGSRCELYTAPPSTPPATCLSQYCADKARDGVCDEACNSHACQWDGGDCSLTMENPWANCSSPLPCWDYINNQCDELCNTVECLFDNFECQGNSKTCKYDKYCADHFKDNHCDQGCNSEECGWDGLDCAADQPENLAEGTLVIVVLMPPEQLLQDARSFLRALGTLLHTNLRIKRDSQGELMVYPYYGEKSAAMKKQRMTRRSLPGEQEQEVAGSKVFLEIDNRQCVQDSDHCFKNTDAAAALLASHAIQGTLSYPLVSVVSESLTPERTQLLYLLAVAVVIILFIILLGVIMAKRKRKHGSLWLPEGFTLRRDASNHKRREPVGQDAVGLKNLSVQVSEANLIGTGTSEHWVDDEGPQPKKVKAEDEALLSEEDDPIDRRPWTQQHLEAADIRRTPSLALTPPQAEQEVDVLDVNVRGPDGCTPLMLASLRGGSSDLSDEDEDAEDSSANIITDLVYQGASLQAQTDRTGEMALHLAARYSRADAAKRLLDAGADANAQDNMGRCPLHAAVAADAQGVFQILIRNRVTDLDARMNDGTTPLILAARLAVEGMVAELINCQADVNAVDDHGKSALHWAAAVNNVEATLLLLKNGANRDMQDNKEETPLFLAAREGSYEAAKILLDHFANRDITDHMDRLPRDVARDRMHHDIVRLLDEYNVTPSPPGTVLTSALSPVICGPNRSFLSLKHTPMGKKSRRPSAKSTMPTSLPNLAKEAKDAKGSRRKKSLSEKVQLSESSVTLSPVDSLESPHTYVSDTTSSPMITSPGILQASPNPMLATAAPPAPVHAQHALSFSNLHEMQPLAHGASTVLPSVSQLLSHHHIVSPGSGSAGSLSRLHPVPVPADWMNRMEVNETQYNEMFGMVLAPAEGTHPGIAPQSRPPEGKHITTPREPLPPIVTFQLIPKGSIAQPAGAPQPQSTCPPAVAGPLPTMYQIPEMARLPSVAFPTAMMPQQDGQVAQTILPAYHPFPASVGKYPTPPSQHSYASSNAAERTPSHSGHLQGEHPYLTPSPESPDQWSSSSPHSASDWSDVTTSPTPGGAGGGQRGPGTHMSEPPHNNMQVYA

## CC(C)NC(=O)[C@@]1(C)c2ccccc2C(=O)N(Cc2ccccc2)[C@H]1c1ccc(CO)cc1
[1]
  composite z-score: 0.267
[2]
  composite z-score: 0.824
[3]
  composite z-score: -0.169
[4]
  composite z-score: -0.548
[5]
  composite z-score: -1.12
[6]
  composite z-score: 1
[7]
  composite z-score: 0.814
[8]
  z-score: -2.47 (inactive)
[9]
  composite z-score: -0.875
[10]
  composite z-score: -0.291

## C=CCN1Cc2ccccc2[C@H]2OC(c3ccc(OCCCO)cc3)=N[C@@]2(CCS(=O)(=O)c2ccccc2)C1=O
[1]
  composite z-score: 1.14
[2]
  composite z-score: 0.852
[3]
  composite z-score: 0.0814
[4]
  composite z-score: 0.201
[5]
  composite z-score: 1.47
[6]
  composite z-score: 1.61
[7]
  composite z-score: 1.35
[8]
  z-score: -0.908 (inactive)
[9]
  composite z-score: 0.932
[10]
  composite z-score: -0.226

## CN1C(=O)C2C(C1=O)C1C=C(CCCO)C2C(C2CC2)N1Cc1cccc(OC(F)(F)F)c1 (stereo not given)
[1]
  composite z-score: -0.143
[2]
  composite z-score: -0.122
[3]
  composite z-score: -0.13
[4]
  composite z-score: -0.203
[5]
  composite z-score: -0.254
[6]
  composite z-score: 2
[7]
  composite z-score: 1.3
[8]
  z-score: -0.688 (inactive)
[9]
  composite z-score: 0.0794
[10]
  composite z-score: -0.242

## C=CCC(OC(C)=O)[C@@H]1[C@@H](N(Cc2ccc(-c3cccc(C(F)(F)F)c3)o2)C(=O)c2ccc(-c3ccccc3)cc2)c2cc(OCCCO)ccc2N1C(=O)c1ccc2ccccc2c1 (stereo not given in full)
[1]
  composite z-score: -0.071
[2]
  composite z-score: -0.651
[3]
  composite z-score: -0.105
[4]
  composite z-score: -0.117
[5]
  composite z-score: 0.311
[6]
  composite z-score: -0.0973
[7]
  composite z-score: -0.373
[8]
  z-score: -0.274 (inactive)
[9]
  composite z-score: 0.543
[10]
  composite z-score: -0.0618

## [N-]=[N+]=NCc1ccccc1[C@@H]1OC(c2ccc(OCCCO)cc2)=N[C@]1(Cc1ccccc1N=[N+]=[N-])C(=O)O
[1]
  composite z-score: 0.535
[2]
  composite z-score: 0.326
[3]
  composite z-score: 0.294
[4]
  composite z-score: 1.14
[5]
  composite z-score: 1.55
[6]
  composite z-score: 1.89
[7]
  composite z-score: 1.3
[8]
  z-score: 1.22 (inactive)
[9]
  composite z-score: 1.28
[10]
  composite z-score: 0.455

## N#Cc1ccc(C(O)C2C=CC3C(=O)NC(=O)C3N2Nc2ccc(Cl)cc2Cl)cc1 (stereo not given)
[1]
  composite z-score: -0.0161
[2]
  composite z-score: -0.0803
[3]
  composite z-score: -0.101
[4]
  composite z-score: 0.116
[5]
  composite z-score: 1.45
[6]
  composite z-score: 1.82
[7]
  composite z-score: 0.649
[8]
  z-score: 1.79 (inactive)
[9]
  composite z-score: 0.119
[10]
  composite z-score: -0.146

## [N-]=[N+]=NCc1ccccc1[C@@H]1OC(c2ccc(OCCCO)cc2)=N[C@]1(Cc1ccccc1N=[N+]=[N-])C(=O)NCC(O)CO (stereo not given in full)
[1]
  composite z-score: -0.166
[2]
  composite z-score: 0.57
[3]
  composite z-score: 0.145
[4]
  composite z-score: 0.61
[5]
  composite z-score: 1.53
[6]
  composite z-score: 1.99
[7]
  composite z-score: 0.981
[8]
  z-score: 0.0407 (inactive)
[9]
  composite z-score: 1.84
[10]
  composite z-score: 0.272

## CN(C)c1ccc(C(O)C2C=CC3C(=O)N(Cc4ccccc4)C(=O)C3N2n2cnnc2)cc1 (stereo not given)
[1]
  composite z-score: 0.0652
[2]
  composite z-score: 0.0666
[3]
  composite z-score: -0.0303
[4]
  composite z-score: 0.0521
[5]
  composite z-score: 0.0282
[6]
  composite z-score: -0.161
[7]
  composite z-score: -0.103
[8]
  z-score: -1.18 (inactive)
[9]
  composite z-score: 0.198
[10]
  composite z-score: 0.244

## CN(C)CCCC[C@@H]1NC(=O)[C@@H]2C[C@H](C(=O)NCCCCCCNC(=O)CS)[C@H](c3ccc(O)cc3)N2C1=O
[1]
  composite z-score: -0.195
[2]
  composite z-score: 0.991
[3]
  composite z-score: -0.0959
[4]
  composite z-score: 0.204
[5]
  composite z-score: 0.262
[6]
  composite z-score: 0.133
[7]
  composite z-score: 0.975
[8]
  z-score: 0.133 (inactive)
[9]
  composite z-score: -0.114
[10]
  composite z-score: -0.0645

## COCCCNC(=O)[C@@H]1c2ccccc2C(=O)N(Cc2ccc(OC(F)(F)F)cc2)[C@H]1c1ccc(CO)cc1
[1]
  composite z-score: -0.388
[2]
  composite z-score: 0.0383
[3]
  composite z-score: 0.015
[4]
  composite z-score: 0.235
[5]
  composite z-score: 0.329
[6]
  composite z-score: 0.244
[7]
  composite z-score: 0.617
[8]
  z-score: -0.228 (inactive)
[9]
  composite z-score: 0.541
[10]
  composite z-score: 1.03

## CC[C@@H]1C=C(C(=O)O)[C@H](c2ccc(OC)cc2)N1S(=O)(=O)c1ccc(C)cc1
[1]
  composite z-score: 0.0675
[2]
  composite z-score: -0.194
[3]
  composite z-score: -0.128
[4]
  composite z-score: -0.0542
[5]
  composite z-score: 0.0174
[6]
  composite z-score: 0.993
[7]
  composite z-score: 1.28
[8]
  z-score: 0.267 (inactive)
[9]
  composite z-score: 0.233
[10]
  composite z-score: -0.0994

## CCCCC(=C=CC[C@H](O)c1ccc(CO)o1)CCO
[1]
  composite z-score: -0.388
[2]
  composite z-score: 1.03
[3]
  composite z-score: -0.109
[4]
  composite z-score: 0.0582
[5]
  composite z-score: 0.165
[6]
  composite z-score: 1.75
[7]
  composite z-score: 1.2
[8]
  z-score: 0.0699 (inactive)
[9]
  composite z-score: 0.0508
[10]
  composite z-score: 0.0373

## CC(C)N1C(=O)c2ccccc2[C@@H](C(=O)NCC(F)(F)F)[C@@H]1c1ccc(CO)cc1
[1]
  composite z-score: 0.277
[2]
  composite z-score: -1.16
[3]
  composite z-score: -0.133
[4]
  composite z-score: -0.0347
[5]
  composite z-score: -1.07
[6]
  composite z-score: 0.156
[7]
  composite z-score: 1.21
[8]
  z-score: 0.0294 (inactive)
[9]
  composite z-score: -0.0934
[10]
  composite z-score: -0.169

## CC(C)c1nc2cc(Br)ccc2c(=O)o1
[1]
  composite z-score: -0.404
[2]
  composite z-score: 0.109
[3]
  composite z-score: 0.0013
[4]
  composite z-score: 0.58
[5]
  composite z-score: 1.39
[6]
  composite z-score: 1.21
[7]
  composite z-score: 0.565
[8]
  z-score: 0.604 (inactive)
[9]
  composite z-score: 0.689
[10]
  composite z-score: -0.146

## COCCOC(=O)N1C(=O)[C@@]2(c3cc(C#CCNC(N)=O)ccc31)[C@H](C(=O)Nc1nc3ccccc3s1)[C@H]1C(=O)O[C@H](c3ccccc3)[C@H](c3ccccc3)N1[C@@H]2c1ccccc1OCCO
[1]
  composite z-score: -0.35
[2]
  composite z-score: 0.578
[3]
  composite z-score: -0.0569
[4]
  composite z-score: 0.475
[5]
  composite z-score: 0.809
[6]
  composite z-score: 0.257
[7]
  composite z-score: 0.635
[8]
  z-score: 0.36 (inactive)
[9]
  composite z-score: 0.71
[10]
  composite z-score: -0.102

## C=CCOC(=O)[C@@H]1[C@H]2C(=O)O[C@H](c3ccccc3)[C@H](c3ccccc3)N2[C@H](c2ccc(OCCOC(=O)[C@H]3C[C@H]4C(=O)N[C@@H](CCCCN(C)C)C(=O)N4[C@H]3c3ccc(O)cc3)cc2)[C@@]12C(=O)Nc1ccc(I)cc12
[1]
  composite z-score: -0.139
[2]
  composite z-score: 1.43
[3]
  composite z-score: -0.0583
[4]
  composite z-score: 0.454
[5]
  composite z-score: -0.0871
[6]
  composite z-score: 0.655
[7]
  composite z-score: 1.33
[8]
  z-score: 0.921 (inactive)
[9]
  composite z-score: 0.166
[10]
  composite z-score: 0.0373
